Assay results: PubChem BioAssay AID1159580 (chemical genetic matrix, 2015)
Hit rate of the full screen: of about 5,500 compounds, about 2,000 (36%) were called active. Another 18% or so got no clear call; they are omitted. No stated cut-off is given here; in the data, active means normalized growth mostly below about 0.91 (no sharp cut-off); inconclusive means no clear call, values can overlap the other calls; inactive means mostly above about 0.92. Some of the results follow.

Test: chemical genetic growth profiling, strain panel (AID 1159580);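 further: tested at 20 µM; growth read once vehicle control cultures reached saturation at 30 °C; 1 = growth at the plate median or of vehicle wells; lower values mean less growth of the strain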
Conditions: growth OD

Measured: normalized growth

O=C(O)c1c2ccccc2cc2ccccc12
inactive: S. cerevisiae deletion strains, locus YJR043C, strain POL32, active compounds read low 1.04 | S. cerevisiae deletion strains, locus YJR075W, strain HOC1, active compounds read low 1.01 | S. cerevisiae deletion strains, locus YKL009W, strain mrt4, active compounds read low 0.989 | S. cerevisiae deletion strains, locus YKL068W, active compounds read low 0.971 | S. cerevisiae deletion strains, locus YKL085W, strain MDH1 (second series), active compounds read low 0.958 | S. cerevisiae deletion strains, locus YKL085W, strain MDH1, active compounds read low 0.958 | S. cerevisiae deletion strains, locus YKL160W, strain elf1, active compounds read low 0.991 | S. cerevisiae deletion strains, locus YKL190W, strain CNB1, active compounds read low 1.02 | S. cerevisiae deletion strains, locus YKR001C, strain vps1, active compounds read low 0.981 | S. cerevisiae deletion strains, locus YKR026C, strain gcn3, active compounds read low 1 | S. cerevisiae deletion strains, locus YKR091W, strain srl3, active compounds read low 0.986 | S. cerevisiae deletion strains, locus YLL001W, strain dnm1, active compounds read low 1 | S. cerevisiae deletion strains, locus YLL026W, active compounds read low 0.996 | S. cerevisiae deletion strains, locus YLL041C, strain sdh2, active compounds read low 0.992 | S. cerevisiae deletion strains, locus YLR027C, strain aat2, active compounds read low 0.999 | S. cerevisiae deletion strains, locus YLR039C, strain RIC1, active compounds read low 1.04 | S. cerevisiae deletion strains, locus YLR058C, strain SHM2, active compounds read low 1.02 | S. cerevisiae deletion strains, locus YLR102C, strain apc9, active compounds read low 0.983 | S. cerevisiae deletion strains, locus YLR221C, strain rsa3, active compounds read low 0.973 | S. cerevisiae deletion strains, locus YLR258W, strain gsy2, active compounds read low 0.992 | S. cerevisiae deletion strains, locus YLR262C, strain YPT6 (second series), active compounds read low 0.976 | S. cerevisiae deletion strains, locus YLR262C, strain YPT6, active compounds read low 1.03 | S. cerevisiae deletion strains, locus YLR268W, strain sec22, active compounds read low 0.986 | S. cerevisiae deletion strains, locus YLR320W, strain mms22, active compounds read low 1 | S. cerevisiae deletion strains, locus YLR330W, strain CHS5, active compounds read low 1.02 | S. cerevisiae deletion strains, locus YLR342W, strain FKS1 (second series), active compounds read low 0.971 | S. cerevisiae deletion strains, locus YLR342W, strain FKS1, active compounds read low 1 | S. cerevisiae deletion strains, locus YLR357W, strain rsc2, active compounds read low 1.06 | S. cerevisiae deletion strains, locus YLR370C, strain arc18, active compounds read low 0.998 | S. cerevisiae deletion strains, locus YLR371W, strain rom2, active compounds read low 0.992 | S. cerevisiae deletion strains, locus YLR384C, strain iki3, active compounds read low 0.992 | S. cerevisiae deletion strains, locus YLR418C, strain cdc73, active compounds read low 0.96 | S. cerevisiae deletion strains, locus YML016C, strain PPZ1, active compounds read low 1.01 | S. cerevisiae deletion strains, locus YML032C, strain rad52, active compounds read low 0.954 | S. cerevisiae deletion strains, locus YML120C, strain ndi1, active compounds read low 0.965 | S. cerevisiae deletion strains, locus YML124C, strain tub3, active compounds read low 0.985 | S. cerevisiae deletion strains, locus YMR058W, strain fet3, active compounds read low 1.01 | S. cerevisiae deletion strains, locus YMR078C, strain ctf18, active compounds read low 0.974 | S. cerevisiae deletion strains, locus YMR125W, strain sto1, active compounds read low 1.03 | S. cerevisiae deletion strains, locus YMR129W, active compounds read low 0.987 | S. cerevisiae deletion strains, locus YMR205C, strain PFK2, active compounds read low 1.01 | S. cerevisiae deletion strains, locus YMR223W, strain ubp8, active compounds read low 0.962 | S. cerevisiae deletion strains, locus YMR231W, strain pep5, active compounds read low 0.979 | S. cerevisiae deletion strains, locus YMR263W, strain SAP30, active compounds read low 1.02 | S. cerevisiae deletion strains, locus YMR307W, strain GAS1, active compounds read low 1.13 | S. cerevisiae deletion strains, locus YNL067W, strain RPL9B, active compounds read low 1.02 | S. cerevisiae deletion strains, locus YNL071W, strain lat1, active compounds read low 0.948 | S. cerevisiae deletion strains, locus YNL128W, strain TEP1, active compounds read low 1.02 | S. cerevisiae deletion strains, locus YNL153C, strain GIM3, active compounds read low 1.02 | S. cerevisiae deletion strains, locus YNL209W, strain ssb2, active compounds read low 1 | S. cerevisiae deletion strains, locus YNL233W, strain BNI4, active compounds read low 1.02 | S. cerevisiae deletion strains, locus YNL248C, strain rpa49, active compounds read low 0.993 | S. cerevisiae deletion strains, locus YNL250W, strain rad50, active compounds read low 0.965 | S. cerevisiae deletion strains, locus YNL271C, strain bni1, active compounds read low 0.949 | S. cerevisiae deletion strains, locus YNL298W, strain CLA4, active compounds read low 0.948 | S. cerevisiae deletion strains, locus YNL307C, strain MCK1, active compounds read low 0.969 | S. cerevisiae deletion strains, locus YNL322C, strain KRE1 (second series), active compounds read low 0.998 | S. cerevisiae deletion strains, locus YNL322C, strain KRE1, active compounds read low 1.02 | S. cerevisiae deletion strains, locus YNR049C, strain mso1, active compounds read low 1.01 | S. cerevisiae deletion strains, locus YNR052C, strain pop2, active compounds read low 0.982 | S. cerevisiae deletion strains, locus YOL006C, strain TOP1, active compounds read low 0.989 | S. cerevisiae deletion strains, locus YOL012C, strain htz1 0.952 | S. cerevisiae deletion strains, locus YOL147C, strain pex11, active compounds read low 0.986 | S. cerevisiae deletion strains, locus YOR001W, strain rrp6, active compounds read low 0.957 | S. cerevisiae deletion strains, locus YOR061W, strain CKA2, active compounds read low 1.01 | S. cerevisiae deletion strains, locus YOR069W, strain VPS5, active compounds read low 1.01 | S. cerevisiae deletion strains, locus YOR070C, strain gyp1, active compounds read low 0.999 | S. cerevisiae deletion strains, locus YOR080W, strain dia2, active compounds read low 1.01 | S. cerevisiae deletion strains, locus YOR083W, strain WHI5, active compounds read low 0.915 | S. cerevisiae deletion strains, locus YOR106W, strain vam3, active compounds read low 0.95 | S. cerevisiae deletion strains, locus YOR136W, strain idh2, active compounds read low 0.978 | S. cerevisiae deletion strains, locus YOR144C, strain elg1, active compounds read low 0.987 | S. cerevisiae deletion strains, locus YOR184W, strain ser1, active compounds read low 0.965 | S. cerevisiae deletion strains, locus YOR265W, strain rbl2, active compounds read low 0.996 | S. cerevisiae deletion strains, locus YOR270C, strain vph1, active compounds read low 0.973 | S. cerevisiae deletion strains, locus YOR290C, strain snf2, active compounds read low 0.999 | S. cerevisiae deletion strains, locus YOR316C, strain cot1, active compounds read low 0.983 | S. cerevisiae deletion strains, locus YPL051W, strain arl3, active compounds read low 0.982 | S. cerevisiae deletion strains, locus YPL055C, strain LGE1, active compounds read low 1.03 | S. cerevisiae deletion strains, locus YPL078C, strain atp4, active compounds read low 1 | S. cerevisiae deletion strains, locus YPL106C, strain sse1, active compounds read low 0.947 | S. cerevisiae deletion strains, locus YPL240C, strain hsp82, active compounds read low 0.994 | S. cerevisiae deletion strains, locus YPL241C, strain CIN2, active compounds read low 0.982 | S. cerevisiae deletion strains, locus YPR119W, strain clb2, active compounds read low 0.979 | S. cerevisiae deletion strains, locus YPR141C, strain kar3, active compounds read low 0.948 | S. cerevisiae deletion strains, locus YPR163C, strain tif3, active compounds read low 0.984 | S. cerevisiae deletion strains, locus YPR167C, strain met16, active compounds read low 0.987 | S. cerevisiae deletion strains, strain wtn01, active compounds read low 0.987 | S. cerevisiae strains, strain wild type, active compounds read low 1.01
